Sampled rows, rich in hits. Any-hit rate of the full collection: about 4%.
Peg3 promoter – reduces Peg3 promoter-driven luciferase expression in HeLa; AID 588405; HeLa PEG-Prom luciferase reporter, luminescence, overnight; inhibition, % at 20 µM; 360,000 compounds, 1.7% hits;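 active = inhibition of at least 50% at 20 µM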
CF NFkB inh – cystic fibrosis NF-kB activation inhibition; KKLEB NF-kB-GFP reporter, PAF-induced, GFP fluorescence overnight; inhibition, % at 5 µM; 360,000 compounds, 0.86% hits;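 active = at least 50% inhibition at 5 µM, scaled per plate between neutral and stimulator controls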;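 note: PAF is a Pseudomonas aeruginosa culture filtrate used as stimulus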
TROY signal inh – inhibitors of TROY-dependent NF-kB signaling | AID 1347056 | inhibition, % at 10 µM | Q293 LMP1-TROYcd NF-kB luciferase reporter, 4 h | 360,000 compounds, 0.98% hits;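 active = compounds whose plate-normalised and pattern-corrected inhibition of the luciferase reporter signal at the single screening dose is 50% or more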
TWEAK Fn14 block – inhibitors of TWEAK-Fn14 interaction signaling. TWEAK-stimulated Fn14 reporter cells, luciferase luminescence, 8 h. inhibition, % at 10 µM. 360,000 compounds, 2% hits. AID 1159606; in the data active = inhibition above about 50%
KKLEB cytotox – CF airway cell cytotoxicity counter-screen. activity change (cytotoxicity), % at 5 µM. 360,000 compounds, 0.36% hits. AID 602141. KKLEB CF airway cells viability, ATPlite luminescence, overnight; stronger effect = lower value; cells stimulated with P. aeruginosa culture filtrate;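 active = corrected activity change at or below -50% at 5 µM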
HIF-2a inh – inhibitors of HIF-2a. 786-0 RCC cells HIF-2a reporter, luciferase luminescence, overnight. inhibition, % at 18.8 µM. 360,000 compounds, 0.72% hits. AID 624352;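 active = inhibition of the luminescence signal of 40% or more relative to plate controls, in a single-dose primary screen at 18.75 µM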
Hits are given with their value.

CCC(=O)Nc1cc2nn(-c3ccc(C)cc3)nc2cc1C was read as Peg3 promoter 62, CF NFkB inh inactive, TROY signal inh 90, TWEAK Fn14 block 93, KKLEB cytotox inactive and HIF-2a inh inactive.
For Cc1cc(C)c(C(=O)Nc2ccc(S(=O)(=O)Nc3onc(C)c3C)cc2)c(C)c1 the results were Peg3 promoter inactive, CF NFkB inh inactive, TROY signal inh inactive, TWEAK Fn14 block inactive, KKLEB cytotox inactive and HIF-2a inh inactive.
O=C(Nc1cc(Cl)ccc1-n1cncn1)c1cncc(Br)c1 was read as Peg3 promoter inactive, CF NFkB inh inactive, TROY signal inh inactive, TWEAK Fn14 block inactive, KKLEB cytotox inactive and HIF-2a inh inactive.
`O=C(NCCc1cccs1)c1ccc(Cl)c(Cl)c1` gave Peg3 promoter inactive, CF NFkB inh inactive, TROY signal inh inactive, TWEAK Fn14 block inactive, KKLEB cytotox inactive and HIF-2a inh inactive.
Screening O=C(Nc1nc(-c2cccs2)cs1)c1ccc([N+](=O)[O-])o1 returned Peg3 promoter inactive, CF NFkB inh 76, TROY signal inh inactive, TWEAK Fn14 block inactive, KKLEB cytotox inactive and HIF-2a inh inactive.
For COc1ccc(-c2csc(NC(=O)C3CC(=O)N(c4ccc5c(c4)OCCO5)C3)n2)cc1 (centres undefined) the results were Peg3 promoter inactive, CF NFkB inh inactive, TROY signal inh 55, TWEAK Fn14 block 85, KKLEB cytotox inactive and HIF-2a inh inactive.
Screening CCN(C(=O)CCS(=O)(=O)c1ccc2c(c1)oc(=O)n2C)c1ccc(OC)cc1 returned Peg3 promoter inactive, CF NFkB inh inactive, TROY signal inh inactive, TWEAK Fn14 block inactive, KKLEB cytotox inactive and HIF-2a inh inactive.
COc1ccccc1C(=O)NC(CCSC)C(=O)OCC(=O)c1ccc[nH]1 (centres undefined) was read as Peg3 promoter inactive, CF NFkB inh inactive, TROY signal inh inactive, TWEAK Fn14 block inactive, KKLEB cytotox inactive and HIF-2a inh inactive.
For O=C(N/N=C\c1ccccn1)C1COc2cc3ccccc3cc2O1 (centres undefined) the results were Peg3 promoter inactive, CF NFkB inh inactive, TROY signal inh inactive, TWEAK Fn14 block 73.4, KKLEB cytotox inactive and HIF-2a inh inactive.
`CN(c1ccccc1)S(=O)(=O)c1cccc(C(=O)NCCc2ccc(O)c(O)c2)c1` gave Peg3 promoter inactive, CF NFkB inh inactive, TROY signal inh 56, TWEAK Fn14 block inactive, KKLEB cytotox inactive and HIF-2a inh inactive.
Screening COc1ccc(C(=O)C(CCCCC(CN(C)C)C(=O)c2ccc(OC)cc2)CN(C)C)cc1 (centres undefined) returned Peg3 promoter inactive, CF NFkB inh inactive, TROY signal inh inactive, TWEAK Fn14 block inactive, KKLEB cytotox inactive and HIF-2a inh inactive.
`CS(=O)(=O)c1nc(S(=O)(=O)c2ccc(Cl)cc2)c(N2CCC3(CC2)OCCO3)s1` gave Peg3 promoter inactive, CF NFkB inh inactive, TROY signal inh inactive, TWEAK Fn14 block inactive, KKLEB cytotox inactive and HIF-2a inh inactive.
Screening Cc1c(C(=O)NCc2ccc(Cl)c(Cl)c2)sc(=O)n1Cc1ccc(S(C)(=O)=O)cc1 returned Peg3 promoter inactive, CF NFkB inh inactive, TROY signal inh inactive, TWEAK Fn14 block 53, KKLEB cytotox inactive and HIF-2a inh inactive.
For CCc1ccc(N(C(=O)c2csnn2)C(C(=O)NC(C)(C)CC)c2cccnc2)cc1 (centres undefined) the results were Peg3 promoter inactive, CF NFkB inh inactive, TROY signal inh inactive, TWEAK Fn14 block inactive, KKLEB cytotox inactive and HIF-2a inh inactive.
`CCC(C(=O)NC(C)CCc1ccccc1)n1nc(C)n2c(cc3occc32)c1=O` (centres undefined) gave Peg3 promoter inactive, CF NFkB inh inactive, TROY signal inh inactive, TWEAK Fn14 block 99.7, KKLEB cytotox inactive and HIF-2a inh inactive.
O=C(Nc1ccc(C(=O)N2CCCCC2)cc1)[C@H]1O[C@@H](n2ccc(=O)[nH]c2=O)[C@H](O)[C@@H]1O was read as Peg3 promoter inactive, CF NFkB inh inactive, TROY signal inh inactive, TWEAK Fn14 block inactive, KKLEB cytotox inactive and HIF-2a inh inactive.
Screening Cc1ccccc1-n1nnnc1SCC(N)=O returned Peg3 promoter inactive, CF NFkB inh inactive, TROY signal inh inactive, TWEAK Fn14 block inactive, KKLEB cytotox inactive and HIF-2a inh inactive.
For O=[N+]([O-])c1c(NCCCO)cc(Sc2nc3ccccc3s2)c2nonc12 the results were Peg3 promoter 101, CF NFkB inh inactive, TROY signal inh inactive, TWEAK Fn14 block inactive, KKLEB cytotox inactive and HIF-2a inh inactive.
Screening COc1ccc2cc1Oc1ccc(cc1)C[C@H]1c3c(cc4c(c3Oc3cc5c(cc3OC)CCN(C)[C@@H]5C2)OCO4)CCN1C returned Peg3 promoter 87, CF NFkB inh inactive, TROY signal inh inactive, TWEAK Fn14 block inactive, KKLEB cytotox inactive and HIF-2a inh inactive.
Screening Cc1nnsc1C(=O)N/N=C/c1ccc2ccccc2c1O returned Peg3 promoter inactive, CF NFkB inh inactive, TROY signal inh inactive, TWEAK Fn14 block 54, KKLEB cytotox inactive and HIF-2a inh inactive.
`COc1ccc(CNC(=O)COC(=O)CCCOc2ccc(Cl)cc2Cl)cc1OC` gave Peg3 promoter inactive, CF NFkB inh inactive, TROY signal inh inactive, TWEAK Fn14 block inactive, KKLEB cytotox inactive and HIF-2a inh inactive.
Screening CCCc1ccc(C(=O)NC(=O)c2ccccc2O)cc1 returned Peg3 promoter inactive, CF NFkB inh inactive, TROY signal inh inactive, TWEAK Fn14 block 57, KKLEB cytotox inactive and HIF-2a inh inactive.
Cc1nc(NC(=O)c2ccccc2)sc1-c1csc(NCc2ccccc2)n1 was read as Peg3 promoter inactive, CF NFkB inh inactive, TROY signal inh inactive, TWEAK Fn14 block inactive, KKLEB cytotox inactive and HIF-2a inh inactive.
For COc1ccc(/C=N\NC(=O)c2ccccc2OC)cc1COc1ccccc1C the results were Peg3 promoter inactive, CF NFkB inh inactive, TROY signal inh inactive, TWEAK Fn14 block inactive, KKLEB cytotox inactive and HIF-2a inh inactive.
For Cc1cc(C(=O)CSc2nnc(-c3ccco3)o2)c(C)n1-c1ccc2c(c1)OCCO2 the results were Peg3 promoter inactive, CF NFkB inh inactive, TROY signal inh inactive, TWEAK Fn14 block inactive, KKLEB cytotox inactive and HIF-2a inh inactive.
`Cc1nc2oc(C(=O)c3ccc(Br)cc3)c(N)c2c2c1COC(C)(C)C2` gave Peg3 promoter inactive, CF NFkB inh inactive, TROY signal inh inactive, TWEAK Fn14 block inactive, KKLEB cytotox inactive and HIF-2a inh inactive.
`S=c1[nH]nc(-c2cc3ccccc3o2)n1Cc1ccccc1` gave Peg3 promoter inactive, CF NFkB inh inactive, TROY signal inh inactive, TWEAK Fn14 block inactive, KKLEB cytotox inactive and HIF-2a inh inactive.
For CC(C)(C)c1ccc(C(=O)NNc2ncccc2-n2cccc2)cc1 the results were Peg3 promoter inactive, CF NFkB inh inactive, TROY signal inh 53, TWEAK Fn14 block inactive, KKLEB cytotox inactive and HIF-2a inh inactive.
Screening Cc1cccc(N2CC(C(=O)Nc3ccc4c(c3)OCCO4)CC2=O)c1C (centres undefined) returned Peg3 promoter inactive, CF NFkB inh inactive, TROY signal inh inactive, TWEAK Fn14 block 63, KKLEB cytotox inactive and HIF-2a inh inactive.

Compound activity deposited in PubChem by Sanford-Burnham Center for Chemical Genomics.
